Test results taken from the OligoGym collection.

Each sequence was assayed against TMEM70 (assay: pooled miR-30 sensor sort-seq; sequence = guide strand). Conditions: shRNA.
Further: reference of the scale not given here.

Sequence	sensor-assay potency score (higher = more potent)
TTTAAGAATCGAACATATCCTT	0.136
TAGCATTGTAGGTAATGGCTTT	-0.0699
TAACAATCAGTCACTAACGGAA	-0.91
TACAATCGAATGACATAGCCTT	0.02
TTAAGAATCGAACATATCCTTC	-0.465
TTAACAATCAGTCACTAACGGA	-0.588
TGGTGAAACACTGTACTCGTTT	-0.765
TTTTGTAATAAAGTGAAGCAGC	-0.766
TTTCACACCAAACACTGCTCGG	-0.271
TTAACTAACAGTGATTTTGTTT	-0.473
TTTATTATAAACAAACATCATT	-1.08
TAAACAAACATCATTCTCTGGA	0.0797

Each sequence was assayed against TMEM8B in the same assay as above. Conditions: shRNA.

Sequence	sensor-assay potency score (higher = more potent)
TGTAGAAGTAGTTGTCCCGGGT	0.134
TCCATGTCGGTCAAGCTGCAGA	-1.7
ATGTAGAAGTAGTTGTCCCGGG	-0.575
TAAGATGCAGACACCACCGCAT	0.345
TTATCTATGCATGACAGTTTGG	-0.348
ATAATTGTGTGTGCGCAGCAGC	-0.93
TAGCTGGTAACCACAGCCCCGG	-1.14
TAGAAGTGGACAGAGAAGGTGT	0.765
TATCTATGCATGACAGTTTGGG	-0.202
TAGGTGAGCGCATCTGCACTGT	-0.509
